Source: PubChem (National Center for Advancing Translational Sciences (NCATS))
AMA1 RON2 block: AMA1-RON2 (P. falciparum) interaction inhibition | AlphaScreen AMA1-biotinylated RON2 peptide binding | AID 720542 | Potency, µM (titrated, usually from 58.2 µM), without a hit: at the top dose activity change, negative = inhibition, usual class: inhibitors | 360,000 compounds, 0.2% hits;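 also: 0% = vehicle wells and -100% = peptide control; nearly all actives have a fitted effect of over 45% in size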
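AMA1 (3D7) with his tag at 25 nM final met compounds first, then biotinylated RON2 peptide at 25 nM; detection used donor plus acceptor beads, 10 µg/mL apiece, read by AlphaScreen after 30 min at room temperature.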
AmpC no deterg: blocks E. coli AmpC beta-lactamase in detergent-free assay; AmpC nitrocefin hydrolysis, absorbance 480 nm, 0.0001% Triton; Potency, µM (highest dose often 57.1 µM), for the others: at the highest dose activity change, negative = inhibition, actives largely listed as inhibitors; 330,000 compounds, 0.52% hits; AID 485341;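 also: plate controls were no compound for no effect and no enzyme for full effect; nearly all actives have a fitted effect of over 20% in size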
Target sequence (P00811 whole entry, looked up): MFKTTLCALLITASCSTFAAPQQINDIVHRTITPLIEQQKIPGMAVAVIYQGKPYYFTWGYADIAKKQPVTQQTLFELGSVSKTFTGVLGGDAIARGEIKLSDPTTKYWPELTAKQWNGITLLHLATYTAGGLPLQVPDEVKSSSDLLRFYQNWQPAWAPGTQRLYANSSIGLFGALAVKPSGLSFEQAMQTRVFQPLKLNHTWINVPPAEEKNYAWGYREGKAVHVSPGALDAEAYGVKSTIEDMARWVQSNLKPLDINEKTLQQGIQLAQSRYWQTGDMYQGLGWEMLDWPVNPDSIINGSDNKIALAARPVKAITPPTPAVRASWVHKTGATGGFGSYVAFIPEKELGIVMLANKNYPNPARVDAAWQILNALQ
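AmpC (5.3 nM in the dispensed reagent) in 20 mM phosphate pH 7.0 with 0.01% (detergent screen) or 0.0001% Triton X-100 was preincubated with compounds for 15 min at room temperature. Nitrocefin was then added from an 800 uM solution, and hydrolysis was followed at 480 nm.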
SARS PLP yeast: blocks SARS-CoV papain-like protease in a yeast assay | S. cerevisiae expressing SARS-CoV PLpro, growth rescue | Potency, µM (series often up to 32.9 µM), inactives show at the highest dose activity, positive = growth rescue, actives largely listed as activators | 330,000 compounds, 0.19% hits; calls by dose curve; also: 0% is about no effect; nearly all actives have a fitted effect of over 55% in size
NS1 function inh: influenza NS1 inhibition | AID 2326 | 270,000 compounds, 0.4% hits | Potency, µM (titrated, usually from 46.1 µM), for the others: at the highest dose activity, positive = more growth; calls by dose curve; also: actives are rising curves; nearly all actives have a fitted effect of over 50% in size
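Recovery from NS1-induced slow growth read by OD600 in budding yeast switched to galactose assay medium (pH 6.0, -URA) at 1:100 dilution. Compound 23 nl per well; the matching strain lacking NS1 serves as control.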
AmpC inh detg: blocks E. coli AmpC beta-lactamase in detergent assay | P00811 | AmpC hydrolysis of nitrocefin, absorbance 480 nm, 0.01% Triton | Potency, µM (series often up to 114 µM), for inactives: at the highest dose activity change, negative = inhibition, hits mostly inhibitors | 370,000 compounds, 0.041% hits | AID 485294;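 also: 0% = no-compound wells and -100% = no-enzyme wells; nearly all actives have a fitted effect of over 25% in size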
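AmpC (5.3 nM in the dispensed reagent) in 20 mM phosphate pH 7.0 with 0.01% (detergent screen) or 0.0001% Triton X-100 was preincubated with compounds for 15 min at room temperature. Nitrocefin was then added from an 800 uM solution, and hydrolysis was followed at 480 nm.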
* hit, by the source's call; ? = inconclusive; · = no result given; [ ] = another dose, or the depositor's remark. In the library only some 0.99% were active in any assay of this set; here they are far more common. Unless noted, calls follow the shape of the dose curve; as a rule, active = well fitted curve in the direction sought with a large enough effect; inconclusive = small, poorly fitted or top-dose-only effect, or another doubt; inactive = no such curve, though single readings can be large; an effect the other way counts as inactive or inconclusive. Potency is read from the fitted curve at half-maximal effect.

SMILES	AMA1 RON2 block	AmpC no deterg	SARS PLP yeast	NS1 function inh	AmpC inh detg
COc1ccc(/C(C)=N/NC(=O)c2ccc(NS(=O)(=O)c3cccs3)cc2)cc1	19.9%	10µM*	0.5%	6.6%	-9.6%
O=C(Oc1ccc(F)cc1)c1nc(SCc2ccccc2F)ncc1Cl	·	·	·	·	26.0%
Cn1cc(C(=O)O)c(=O)c2cc(S(=O)(=O)N3CCOCC3)ccc21	·	·	·	·	-8.3%
CCOC(=O)c1cnc(-n2[nH]c(C)cc2=O)[nH]c1=O	1.58µM*	-15.7%	23.7%	·	1.8%
COc1ccccc1-n1ncc2c(=O)[nH]c(SCC(=O)Nc3cccc(F)c3)nc21	·	·	·	·	-5.3%
O=C(c1cc(COc2ccc(F)cc2Cl)on1)N1CCCCC1c1cccnc1 (stereo not given)	1.1%	64.4%	-9.5%	-16.5%	-5.2%
COc1ccc2nc(NC(=O)c3ccc(NS(=O)(=O)c4cccs4)cc3)sc2c1	-19.1%	2.51µM*	18.7%	13.0%	?
CCN(CC)CCCNC(=O)Cn1c(-c2cccs2)cc2cc(Cl)ccc21	·	·	·	·	16.4%
COc1ccccc1N1CCN(C(=O)C2CCCN(S(=O)(=O)c3ccc4c(c3)oc(=O)n4C)C2)CC1 (stereo not given)	-1.2%	198.5%	-3.5%	-9.7%	0.8%
O=C(NCc1ccco1)/C(=C/c1ccc(C(F)(F)F)cc1)c1nc2ccccc2[nH]1	63.3%	17.8µM*	5.2%	?	-3.7%
O=[N+]([O-])c1ccccc1-c1ccc(C(=S)N2CCCCC2)o1	25.1µM*	-34.9%	-1.3%	-2.1%	6.6%
CC1=C(C(=O)Nc2cccnc2)C(c2ccccc2)n2nc(SCc3ccccc3)nc2N1 (stereo not given)	·	·	·	·	-8.8%
CCOc1ccccc1NC(=O)C(OC(=O)c1ccc(NC(=O)CC#N)cc1)c1ccccc1 (stereo not given)	-2.9%	7.94µM*	-3.3%	·	-12.2%
Cc1nc2nc(NCc3cccc(Cl)c3)[nH]n2c(=O)c1Cc1ccccc1	·	·	·	·	12.6%
COc1ccc(CN2CCN(Cc3ccc(C(F)(F)F)cc3)CC2)c(OC)c1	25.1µM*	88.3%	-2.6%	-3.2%	3.3%
Cc1ncc(N=Nc2ccc(F)cc2)c(-c2ccc(Cl)cc2)n1	-7.3%	0.398µM*	1.2%	10.6%	1.2%
COc1ccc(N2CCN(C(=O)Cc3ccc(Cl)cc3)CC2)cc1	17.8µM*	22.5%	-5.5%	-15.5%	-8.3%
CCOC(=O)c1c(/N=C/N(C)C)sc(/C=N/Nc2ccccc2)c1-c1ccccc1	3.5%	15.8µM*	28.3%	1.9%	-11.1%
CCOC(=O)N1CCN(C(=O)CSc2cc(C)nc3c(-c4ccccc4OC)c(C)nn23)CC1	22.9%	162.5%	4.1%	-6.1%	-6.3%
COc1ccc(C(=O)/C=C/c2ccc(N(C)C)cc2)c(OC)c1	-4.2%	-13.1%	-2.4%	8.1%	1.0%
CCNCCC1(CC)C(=O)NC(=O)NC1=O	·	·	·	-3.5%	·
O=C(Cn1c(=O)oc2cc(S(=O)(=O)N3CCCC3)ccc21)N1CCN(c2ccccc2F)CC1	0.0%	-3.3%	6.5%	8.6%	-2.0%
c1cc(CCN2CCCCC2)ccn1	·	·	·	0.3%	·
CC1Cc2ccccc2N1Cc1cccc([N+](=O)[O-])c1 (stereo not given)	10µM*	-34.0%	0.3%	?	-2.1%
CCN(CC)Cc1cc(Nc2c3ccccc3nc3c4ccccc4n(C)c23)cc(CN(CC)CC)c1O	11.2µM*	·	·	·	·
SMILES	AMA1 RON2 block	AmpC no deterg	SARS PLP yeast	NS1 function inh	AmpC inh detg
CCc1nc2sc3c(c2c(=O)n1NC(=O)CCl)CCCC3	8.2%	-12.8%	10µM*	-6.2%	0.7%
COc1ccc(OC)c2c1sc(=NC(=O)c1cccc(N3C(=O)CCC3=O)c1)n2C	3.3%	39.8µM*	-0.7%	16.7%	?
CCCN(c1ccc(OCC)cc1)c1ncnc2nc[nH]c12	-1.9%	0.708µM*	0.2%	-33.5%	?
CCCCc1ccc(NC(=O)CSc2nnc3[nH]c(=O)cc(C)n23)cc1	·	·	·	·	3.6%
Cc1c(C(=O)OCC(=O)Nc2cccc(S(N)(=O)=O)c2)oc2c1ccc1ccccc12	-6.1%	11.2µM*	2.1%	7.4%	-2.5%
Clc1ccc(/C=N/N2CCN(Cc3ccccc3Cl)CC2)cc1	12.6µM*	-18.8%[11.4 µM]	-0.2%	·	-14.8%
COc1ccc(NC(=O)NNC(=O)c2cc3ccccc3cc2O)cc1	61.7%	?	-1.8%	9.9%	0.9%
COC(=O)CS(=O)(=O)c1nnc([C@H](Cc2ccccc2)NC(=O)OC(C)(C)C)o1	26.6%	?	-21.4%	-138.6%	35.5µM*
COc1ccc(C2=NN(C(=O)CSc3cn(C)c4ccccc34)C(c3ccc(OC)cc3)C2)cc1 (stereo not given)	-20.0%	1.58µM*	0.7%	26.5%	?
N=C1SC(c2ccccc2)C(=O)N1c1ncc(Cc2ccccc2Cl)s1 (stereo not given)	73.6%	15.8µM*	4.5%	7.2%	-12.4%
COc1cc2cc(c1Cl)N(C)C(=O)C[C@H](OC(=O)C(C)C)[C@]1(C)O[C@@H]1[C@@H](C)[C@H]1C[C@](O)(NC(=O)O1)[C@@H](OC)/C=C\C=C(\C)C2	·	·	·	-15.6%	·
CC(=O)c1ccc2c(c1)C1C=CCC1C(C(=O)O)N2 (stereo not given)	3.98µM*	9.6%	0.2%	14.2%	?
CC(C)Oc1ccccc1/C=N/Nc1ccccc1[N+](=O)[O-]	7.08µM*	-23.7%	-10.6%	-11.7%	-5.0%
CC(C)Oc1cccc(C(=O)NC(=S)Nc2cccc(NC(=O)c3ccccc3Cl)c2)c1	35.9%	3.16µM*	1.7%	23.3%	-18.9%
Cc1cc(C(=O)NCCCN2CCOCC2)n(-c2ccccc2)n1	13.9%	39.8µM*	0.4%	1.3%	?
Cc1cc(NC(=O)CN(C)S(=O)(=O)c2ccc3c(c2)CCCC(=O)N3)ccc1Br	·	·	·	·	-3.5%
Cc1cc(C)c(OCC(=O)N(Cc2ccc(N(C)C)cc2)CC2CCCO2)c(C)c1 (stereo not given)	·	·	·	·	12.5%
Cc1cccc(N2CCN(S(=O)(=O)c3ccc4c(c3)C(C(C)C)C(=O)N4)CC2)c1C (stereo not given)	·	·	·	·	18.9%
COc1ccc(NS(=O)(=O)c2cc([N+](=O)[O-])ccc2N/N=C/c2c(C)[nH]c3ccccc23)cc1	-9.6%	·	·	·	·
CC(C)(C)OC(=O)[C@H](C1N[C@@H](C(=O)O)C(C)(C)S1)N1C(=O)c2ccccc2C1=O (stereo not given in full)	·	·	·	-0.9%	·
S=C(NN=C(c1ccccc1)c1ccccn1)N(Cc1ccccn1)Cc1ccccn1	11.2µM*	·	·	·	·
Nc1cc([N+](=O)[O-])ccc1Nc1ccc(O)cc1	-24.3%	31.6µM*	0.2%	-49.3%	1.1%
Cc1ccc(/C=C/C(=O)c2ccccc2O)cc1	?	-24.9%	2.2%	-9.4%	0.2%
COc1cccc(C(=O)NC(=S)Nc2ccc(N3CCCC3)cc2)c1	25.1µM*	-31.8%	7.0%	12.9%	-2.6%
COc1ccc(C(=O)CCc2ccccc2)c(O)c1	18.0%	·	·	·	·
